The values below come from PubChem BioAssay (NCI).

Values joined by “and” are separate entries in the source; they are usually repeats but may differ in a detail not shown here. Equal values may be shown once. The panel holds about 83,000 compounds, 20% with a hit somewhere; the sample as a whole holds those more often.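 Growth was measured after 48 h exposure to one concentration of compound in 96-well plates. Values under 10 count as active.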 Active and inactive are the calls of the source.

Test in all cases: NCI-60 one-dose screen, 48 h (100 = growth as untreated, 0 = no growth, -100 = all killed)
One assay relates to HCT-15 colon. The following applies: 10 µM.
For another assay, the system named is HT29 colon. The following applies: 10 µM.
A further assay deals with SNB-75 CNS. To be noted: 10 µM.
The subject of another assay is SNB-19 CNS. To be noted: 10 µM.
The test system of the next assay is U251 CNS. The following applies: 10 µM.
The test system of a further assay is PC-3 prostate. The following applies: 10 µM.
The next assay concerns SK-MEL-5 melanoma. The following applies: 10 µM.
The test system of another assay is UACC-62 melanoma.
The subject of the next assay is LOX IMVI melanoma. To be noted: 10 µM.
A further assay has as its system SK-MEL-2 melanoma. To be noted: 10 µM.
For a further assay, the system named is EKVX NSCLC. The following applies: 10 µM.
For the next assay, the system named is UO-31 renal. To be noted: 10 µM.
A further assay concerns TK-10 renal.
A further assay concerns ACHN renal. The following applies: 10 µM.
The test system of the next assay is CAKI-1 renal. To be noted: 10 µM.
For a further assay, the system named is A498 renal. The following applies: 10 µM.
The next assay relates to CCRF-CEM leukemia. The following applies: 10 µM.
The next assay has as its system MOLT-4 leukemia. To be noted: 10 µM unless noted.
A further assay relates to SK-MEL-28 melanoma. The following applies: 10 µM.
Another assay deals with SN12C renal. The following applies: 10 µM.

As for `COc1cccc(C(c2cc3c(cc2O)OCO3)N2CCOCC2)c1OC` (stereo not drawn), the growth is 97.4% (inactive) with HCT-15 colon; 106% (inactive) with HT29 colon; 91.2% (inactive) with SNB-75 CNS; 98.5% (inactive) with SNB-19 CNS; 101% (inactive) with U251 CNS; 95.7% (inactive) in the assay with PC-3 prostate. For the same molecule, the growth was 99.1% (inactive) in the assay on SK-MEL-5 melanoma; 95.3% (inactive) in the assay on UACC-62 melanoma (10 µM); 97.3% (inactive) in the assay on LOX IMVI melanoma; 101% (inactive) in the assay on SK-MEL-2 melanoma; 97.7% (inactive) in the assay on EKVX NSCLC; 88.7% (inactive) in the assay on UO-31 renal. Also, the growth in the assay on TK-10 renal (10 µM) is 101% (inactive); in the assay on ACHN renal, 103% (inactive); in the assay on CAKI-1 renal it was 94.7% (inactive); with A498 renal, 75.3% (inactive); in the assay on CCRF-CEM leukemia, 97.1% (inactive); in the assay with MOLT-4 leukemia, 96% (inactive).

For the molecule `Cc1cc(Cl)ccc1NC(=O)/C(Cl)=C1/Sc2ccccc2NC1=O`, the growth in the assay on HCT-15 colon was 88.2% (inactive); in the assay with HT29 colon, 107% (inactive); with SNB-75 CNS, 70.8% (inactive); with SNB-19 CNS, 94% (inactive); with U251 CNS it was 94.7% (inactive); in the assay with PC-3 prostate, 78% (inactive). In addition, the growth was 90% (inactive) in the assay on SK-MEL-5 melanoma; 74% (inactive) in the assay on UACC-62 melanoma (10 µM); 73.6% (inactive) in the assay with LOX IMVI melanoma; 125% (inactive) in the assay on SK-MEL-28 melanoma; 70.4% (inactive) with EKVX NSCLC; 76.4% (inactive) in the assay with UO-31 renal. In addition, the growth in the assay with TK-10 renal (10 µM) is 146% (inactive); in the assay with ACHN renal, 85.4% (inactive); in the assay with CAKI-1 renal, 60.8% (inactive); in the assay on A498 renal it was 131% (inactive); in the assay with CCRF-CEM leukemia it was 76.5% (inactive); in the assay on MOLT-4 leukemia it was 83.5% (inactive).

For `NCc1c(O)ccc2ccccc12`, the growth in the assay with HCT-15 colon is 98.2% (inactive); in the assay on HT29 colon, 103% (inactive); with SNB-75 CNS it was 73.5% (inactive); in the assay with U251 CNS, 103% (inactive); in the assay with PC-3 prostate, 84.9% (inactive); with SK-MEL-5 melanoma, 86.3% (inactive). Further, the growth with UACC-62 melanoma (10 µM) was 95.4% (inactive); in the assay with LOX IMVI melanoma, 101% (inactive); with SK-MEL-28 melanoma, 105% (inactive); in the assay on SK-MEL-2 melanoma, 98.2% (inactive); with EKVX NSCLC, 106% (inactive); with UO-31 renal it was 81.3% (inactive). For the same molecule, the growth with TK-10 renal (10 µM) was 108% (inactive); in the assay on ACHN renal, 103% (inactive); with CAKI-1 renal it was 74.3% (inactive); with A498 renal, 105% (inactive); in the assay with CCRF-CEM leukemia it was 93% (inactive); with MOLT-4 leukemia, 93.3% (inactive).

As to `ClCCn1c(CCl)nc2ccc(Cl)cc21`, the growth was -31.5% (active) with HCT-15 colon; -59.8% (active) in the assay with HT29 colon; 20.7% (inactive) in the assay on SNB-75 CNS; 47.9% (inactive) in the assay on SNB-19 CNS; -67.2% (active) in the assay with U251 CNS; -63.9% (active) with PC-3 prostate. The growth in the assay with SK-MEL-5 melanoma was -94.9% (active); with UACC-62 melanoma (10 µM), -79.6% (active); with LOX IMVI melanoma, 2.97% (active); with SK-MEL-28 melanoma, 42.8% (inactive); in the assay with SK-MEL-2 melanoma, -56% (active); with UO-31 renal it was -82.6% (active). The growth in the assay on TK-10 renal (10 µM) was -30.6% (active); in the assay with ACHN renal, -68.8% (active); with CAKI-1 renal, -28.5% (active); with A498 renal, 1.48% (active); in the assay on CCRF-CEM leukemia, -46.8% (active); with MOLT-4 leukemia it was -52.7% (active).

For the molecule `COc1ccc(C(C#N)=C2C=CC(=NO)C=C2)cc1`, the growth was 91.5% (inactive) in the assay on HCT-15 colon; 91.6% (inactive) with SNB-75 CNS; 111% (inactive) with SNB-19 CNS; 53.9% (inactive) in the assay on U251 CNS; 50.4% (inactive) with PC-3 prostate; 80.3% (inactive) in the assay with SK-MEL-5 melanoma. The growth with UACC-62 melanoma (10 µM) was 66.3% (inactive); in the assay with LOX IMVI melanoma it was 59.5% (inactive); in the assay on SK-MEL-28 melanoma, 106% (inactive); in the assay on EKVX NSCLC, 125% (inactive); in the assay on UO-31 renal it was 67% (inactive); in the assay on TK-10 renal (10 µM), 12.9% (inactive). Further, the growth in the assay with ACHN renal was 78.5% (inactive); with CAKI-1 renal it was 93.6% (inactive); in the assay with A498 renal it was 114% (inactive); in the assay on CCRF-CEM leukemia it was 29.8% (inactive); in the assay with MOLT-4 leukemia it was 58.4% (inactive).

For `O=C(CCc1ccccc1)ON1C(=S)C(c2ccccc2)(c2ccccc2)N=C1Sc1ccccc1`, the growth in the assay on UACC-62 melanoma (100 µM) is 10.7% (inactive) and 0.462% (active); in the assay on TK-10 renal (100 µM) it was 28.6% (inactive) and 7.58% (active).

As for `N#CC(=S)Nc1cccc(Cl)c1`, the growth with UACC-62 melanoma (100 µM) was 1.5% (active) and -86.8% (active); in the assay on TK-10 renal (100 µM), 5.57% (active) and -9.55% (active).

As to `O=C1c2ccccc2CCC1(Br)Br`, the growth is -57% (active) in the assay on HCT-15 colon; 12% (inactive) with HT29 colon; 56.6% (inactive) in the assay with SNB-75 CNS; 89.4% (inactive) with SNB-19 CNS; 54.5% (inactive) in the assay with PC-3 prostate; 32.1% (inactive) with UACC-62 melanoma (10 µM). For the same molecule, the growth is 56.5% (inactive) in the assay with SK-MEL-28 melanoma; 28.3% (inactive) in the assay with SN12C renal; 28% (inactive) with UO-31 renal; -11% (active) in the assay on TK-10 renal (10 µM); -95.2% (active) in the assay with ACHN renal; 18.7% (inactive) with CAKI-1 renal. Also, the growth in the assay on A498 renal was 70.8% (inactive); in the assay with CCRF-CEM leukemia, -22.2% (active); in the assay with MOLT-4 leukemia, -13.4% (active).

With `COc1ccc2c(c1)[nH]c1c(/C=C/c3ccccc3)nccc12`, the growth in the assay with HCT-15 colon was 43.9% (inactive); with HT29 colon it was 21.6% (inactive); in the assay on SNB-75 CNS, 35.7% (inactive); in the assay on SNB-19 CNS it was 76.5% (inactive); in the assay on U251 CNS it was 70.4% (inactive); in the assay on PC-3 prostate it was 42.5% (inactive). Moreover, the growth is 72.8% (inactive) in the assay on SK-MEL-5 melanoma; 78.9% (inactive) in the assay on UACC-62 melanoma (10 µM); 63.4% (inactive) in the assay with LOX IMVI melanoma; 89.5% (inactive) in the assay on SK-MEL-2 melanoma; 62.2% (inactive) in the assay on EKVX NSCLC; 25.7% (inactive) in the assay with UO-31 renal. The growth was 81.2% (inactive) in the assay with TK-10 renal (10 µM); 61.1% (inactive) with ACHN renal; 58.4% (inactive) in the assay on CAKI-1 renal; 71.2% (inactive) in the assay on A498 renal; 65% (inactive) in the assay with CCRF-CEM leukemia; 48% (inactive) with MOLT-4 leukemia.

Regarding `CC[C@@]1(OC(=O)CN(C)C)C(=O)OCc2c1cc1n(c2=O)Cc2cc3c(N)cccc3nc2-1`, the growth with HCT-15 colon was 6.43% (active); in the assay with HT29 colon, 4.94% (active); in the assay with SNB-75 CNS, -10.5% (active); in the assay with SNB-19 CNS it was 11.2% (inactive); with U251 CNS, 3.98% (active); with PC-3 prostate, 18% (inactive). The growth with UACC-62 melanoma (10 µM) is -77.8% (active); with LOX IMVI melanoma it was -39.3% (active); with SK-MEL-28 melanoma it was 16.5% (inactive); in the assay on SK-MEL-2 melanoma, -17.4% (active); with EKVX NSCLC, 18.2% (inactive); in the assay on UO-31 renal, -50.8% (active). Besides, the growth in the assay with TK-10 renal (10 µM) is 20.1% (inactive); with ACHN renal, -49% (active); in the assay on CAKI-1 renal, -20.1% (active); in the assay on A498 renal, -56.6% (active); in the assay with CCRF-CEM leukemia, 5.31% (active); with MOLT-4 leukemia, -0.423% (active).

As to `Clc1c(Cl)c(Cl)c2c(nnn2C2CCCO2)c1Cl` (stereo not drawn), the growth was -55.3% (active) and -99.6% (active) with UACC-62 melanoma (100 µM); -9.89% (active) and -74.8% (active) in the assay on TK-10 renal (100 µM).

Consider `COc1cc2c(cc1C[N+](C)(C)CSc1ccccc1)-c1ccccc1CC2`, for which the growth in the assay on UACC-62 melanoma (100 µM) is -96.4% (active) and -92.3% (active); in the assay with TK-10 renal (100 µM), -93.9% (active) and -97.7% (active).
